Measured values reported in PubChem BioAssay AID1863 (Southern Research Specialized Biocontainment Screening …, 2009).
Several values for one entry are separate records, joined by “and”; a condition that tells them apart may be missing. Equal entries are not always repeated. Among all 300,000 compounds or so, about 480 (0.16%) were called active.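 Rule for the calls: active = inhibition over 29.93%, a cutoff 3 SD above the screen mean, later confirmed by dose response; inconclusive = inhibition over 29.93% but no dose response follow-up; inactive = inhibition at most 29.93% or unconfirmed.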 Not all results are given here. Measured potencies and affinities stand elsewhere.

Assay: inhibitors of PhoP regulon expression, primary screen, Salmonella Typhimurium, GFP reporter (AID 1863);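 note: 0% = low Mg2+ inducing control and 100% = high Mg2+ repressing control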
Settings: S. Typhimurium PhoP-regulated promoter GFP reporter, 4 h; at 50 µM; hits give high values

inhibition, inactive:
CCCNC(=O)Nc1ccc(F)c(Cl)c1 -2.59%, COc1ccc(CNc2nc(NCc3ccc(OC)cc3)n(S(C)(=O)=O)n2)cc1 -5.9%, Cc1c(NC(=O)/C(C#N)=C/c2ccccc2)c(=O)n(-c2ccccc2)n1C 0.82%, CCc1ccc2nc(N)sc2c1 1.27%, Cc1[nH]cnc1C(=O)N/N=C/c1ccc([N+](=O)[O-])s1 4.75%, Cc1cc(C(=O)N/N=C/c2ccc(C)s2)n[nH]1 11.3%, O=C(N/N=C/c1ccc([N+](=O)[O-])s1)c1ccccc1 -2.83%, O=C(N/N=C/c1ccc(Cl)s1)C(O)c1ccccc1 (centres undefined) -4.15%, O=C(CSc1nnc(-c2ccccn2)o1)Nc1ccccc1 -5.62%, CCc1ccccc1NC(=O)c1cc(-c2cccs2)on1 -12.5%, COC(=O)c1cc(N=C(N)N=C(N)N)cc(C(=O)OC)c1 -9.38%, O=c1c2ccccc2nc2c3ccccc3c(Cl)nn12 4.87%, Cc1ccc(OCCC(=O)OCC(=O)Nc2cc(C)cc(C)c2)cc1 -5.06%, Cc1cc(NC(=O)COC(=O)C2=COCCO2)c([N+](=O)[O-])cc1C -7.57%, COc1ccccc1N1CCN(Cc2ccc(O)c3ncccc23)CC1 18.9%, Oc1cc2c(cc1CN1CCc3ccccc3C1)OCO2 -4.04%, Oc1ccc(CN2CCN(c3ccccc3)CC2)c2cccnc12 -1.49%, Oc1ccc(CN2CCC(Cc3ccccc3)CC2)c2cccnc12 10.7%, COCc1cc(CN2CCN(C)CC2)c(O)c2ncccc12 6.95%, Oc1ccc(CNc2ccccc2)c2cccnc12 5.74%, COCc1ccc(O)c2ncccc12 -1.56%, Cc1ccccc1NCc1ccc(O)c2ncccc12 -2.12%, CC(=O)Nc1ccc(S(=O)(=O)NC(C)C(=O)NC(C)c2ccccc2)cc1 (centres undefined) -5.32%, Cc1ccccc1OCC(=O)NC(=S)Nc1ccccc1N1CCN(S(C)(=O)=O)CC1 -1.77%, CC1=C(C(=O)OC(C)C)C(c2ccsc2)NC(=O)N1C (centres undefined) -5.45%, Cc1ccc(S(=O)(=O)NCCC(=O)NCC(=O)Nc2c(C)cccc2C)cc1C -4.98%, Cc1nc2ccccc2n1CCCOc1ccccc1 5.12%, OC(COc1ccc(Cl)cc1)CN1CCC(Cc2ccccc2)CC1 (centres undefined) -10.4%, CC1(C)CCC(=O)C=C1Nc1ccc(F)c(Cl)c1 -5.11%, CCC(CC)C1=NN2C(=N)/C(=C/c3ccc(OC(=O)c4ccco4)cc3)C(=O)N=C2S1 -9.8%, C=CCN(c1ccccc1)S(=O)(=O)c1cccc(C(=O)N2CC(C)CC(C)C2)c1 (centres undefined) -1.91%, CCCOc1ccc(C(C)(O)CN2CCOCC2)cc1 (centres undefined) 6.65%, CCOC(=O)C1CCN(Cc2ccc(O)c3ncccc23)CC1 6.23%, Oc1ccc(CN2CCCCC2)c2cccnc12 8.92%, CN(Cc1ccccc1)S(=O)(=O)c1ccccc1[N+](=O)[O-] 6.63%, CCn1cc(C(=O)O)c(=O)c2cnc(N3CCN(C(=S)Nc4ccccc4Cl)CC3)nc21 14.7%, CCn1cc(C(=O)NC(C)C)c(=O)c2cc(F)c(N3CCN(C(=O)c4ccco4)CC3)cc21 3.82%, COc1ccccc1NC(=S)N1CCN(c2ccccc2F)CC1 -4.74%, COc1ccc(CCNC(=O)C(C(=O)c2ccc(F)cc2)n2ccccc2=O)cc1OC (centres undefined) 7.45%, Cc1cc(C)n(CCNS(=O)(=O)c2ccc(C)c(C)c2)n1 5.17%, CC(C)(C)NC(=O)NC(=O)CSc1ncn[nH]1 4.4%, O=C(NC(=S)NNC(=O)c1cc2ccccc2cc1O)c1ccco1 -4.81%, O=C(NNC(=O)c1ccccc1O)c1ccco1 4.25%, O=C1CC(c2cc([N+](=O)[O-])ccc2Cl)c2c(ccc3ccccc23)N1 (centres undefined) -8.09%, COc1cccc(/C=C/C(=O)OCC(=O)Nc2ccccc2Sc2ccccc2)c1 14.5%, COC(=O)C1=CO[C@@H](OC2OC(CO)C(O)C(O)C2O)[C@@H]2[C@@H](C)[C@@H](O)C[C@H]12 (some centres undefined) -2.72%, Cc1ccc(C)c(/C(O)=C2/C(=O)C(=O)N(CCN3CCOCC3)C2c2ccc(C)o2)c1 (centres undefined) 3.28%, Cc1ccc(S(=O)(=O)Oc2ccc(/C=N/NC(=O)c3nn(C)cc3Cl)cc2)cc1 1.65%, Cc1ccccc1NC(=O)Cn1nc(-c2ccc(Cl)s2)ccc1=O -3.56%, O=C(c1cnc2n(c1=O)CCS2)N1CCN(C(c2ccccc2)c2ccc(Cl)cc2)CC1 (centres undefined) 3.09%, O=C1CN(/N=C/c2ccc([N+](=O)[O-])o2)C(=O)N1 -5.89%, O=C(O)/C=C/c1ccc([N+](=O)[O-])o1 23.2%, COc1ccc2nc(Nc3ccc4c(c3)OCO4)sc2c1 14%, CC(C)CN(C(=O)COC(=O)CCCc1nc2ccccc2s1)c1c(N)n(Cc2ccccc2)c(=O)[nH]c1=O -9.27%, O=C(NCCCc1ccccc1)c1ccc(-n2cncn2)c([N+](=O)[O-])c1 2.7%, O=c1[nH]cc(O)c(=O)[nH]1 6.24%, O=c1[nH]cc(-c2ccccc2)c(=O)[nH]1 -0.675%, O=[N+]([O-])c1ccccc1/C=N/n1c(C2CCCCC2)n[nH]c1=S 8.51%, Cn1c(-c2ccccc2)c(CCO)c2ccccc21 -0.97%, c1ccc(-n2c3ccccc3c3ccccc32)cc1 -2.33%, O=C(CN(Cc1ccc(Br)cc1)S(=O)(=O)c1ccccc1)NCC1CCCO1 (centres undefined) -5.51%, Cc1ccc(N2CC(C(=O)Nc3ccccc3C(=O)NC3CCCCC3)CC2=O)cc1 (centres undefined) 3.33%, CC(NC(=O)CCNC(=O)c1ccccc1Cl)C1CC2CCC1C2 (centres undefined) 10.5%, Cc1cccc(Nc2cc(=O)[nH]c(=O)[nH]2)c1C 11.8%, Nc1ccn([C@@H]2O[C@H](CO)[C@@H](O)C2O)c(=O)n1 (some centres undefined) -5.08% and -1.41%, Nc1ccn([C@@H]2O[C@H](CO)[C@@H](O)[C@@H]2O)c(=O)n1 -7.73% and -0.16%, Nc1ncnc2c1ncn2[C@@H]1O[C@H](CO)[C@@H](O)[C@H]1O 3.62%, NC(=O)c1ncn([C@@H]2O[C@H](CO)[C@@H](O)[C@H]2O)c1O 2.19%, Nc1nc(Cl)nc2c1ncn2[C@@H]1O[C@H](CO)[C@@H](O)[C@H]1O -6.56% and 6.76%, Nc1cnn(C2OC(CO)C(O)C2O)c(=O)n1 (centres undefined) -3.56%, Cc1cc(C)c(NC(=O)CNC(=O)CN2C(=O)NC3(CCCc4ccccc43)C2=O)c(C)c1 (centres undefined) 0.74%, Cc1cccc(Nc2nccc(N(C)C)c2C#N)c1 -5.86%, COc1ccc(-c2noc(CCC(=O)NCCN3CCN(c4ccccc4F)CC3)n2)cc1 -6.34%, O=C(Nc1cccc2ccccc12)N1CC=C(c2ccccc2)CC1 8.64%, CC(CN1CCCCC1)C(=O)NN (centres undefined) 2.4%, O=C(CNC(=O)c1ccccc1F)N/N=C/c1cn[nH]c1-c1ccccc1 -11.6%, Cc1cc(OCC(=O)OCC(=O)N(C)c2c(N)n(Cc3ccccc3)c(=O)[nH]c2=O)ccc1Cl -6.01%, O=C(NCC1CCCO1)c1cccnc1Nc1ccccc1F (centres undefined) 8.77%, CC1=C(C(=O)Nc2cccc([N+](=O)[O-])c2)C2(CCC(C)CC2)OC1=O (centres undefined) -3.06%, O=C(Cc1ccc(-n2c(=O)[nH]c3ccsc3c2=O)cc1)NCc1cccnc1 0.29%, CNC(=S)Nc1cc(C(F)(F)F)ccc1Cl 4.05%, COc1cc(/C=C/C(=O)CC(=O)/C=C/c2ccc(O)c(OC)c2)ccc1O 8.28%, COc1cc(/C=C/C(=O)O)ccc1O -9.92%, O=C(Cn1c(=O)oc2cc(S(=O)(=O)N3CCCC3)ccc21)Nc1ccccc1Br -3.67%, CCNc1nc(NC(C)C)nc(OCC)n1 -7.28%, CCO[C@@H]1OC(C(=O)N2CCN(Cc3ccc4c(c3)OCO4)CC2)=C[C@H](C2CCCCC2)[C@H]1CCCO 2.5%, CCCCCCCNC(=O)C1(CC2CC(c3cccc(Br)c3)=NO2)CCN(C(=O)C2CCCC2)CC1 (centres undefined) 12.9%, CCCCCCCNC(=O)C1(CC2CC(c3ccccc3)=NO2)CCNCC1 (centres undefined) 0.18%, CCCCCCCNC(=O)C1(CC2CC(c3ccc(Cl)cc3)=NO2)CCN(C(=O)C2(C)CC2)CC1 (centres undefined) -5.4%, CCCCCCCNC(=O)C1(CC2CC(c3cccc(Br)c3)=NO2)CCN(C(=O)OC(C)(C)C)CC1 (centres undefined) -0.33%, Cc1ccccc1C(=O)Nc1ccccc1NC(=O)c1ccccc1Br -5.42%, CCc1nc(C)cn1S(=O)(=O)c1cc(Br)ccc1OC 1.41%, COC(CNC(=O)C(=O)NCC1OCCN1C(=O)c1ccc(Cl)cc1)OC (centres undefined) 12.8%, CC(C)C[C@H](NC(=O)N1CCn2c1nc1ccccc12)C(=O)NCc1ccco1 -1.56%
